7 compounds from PubChem BioAssay (NCATS) can be followed below.

A short description of test [1]: qHTS profiling of the MIPE4 collection as inhibitors of Plasmodium falciparum (DD2) proliferation (AID 743345). The conditions noted are these: P. falciparum Dd2 in erythrocytes, SYBR Green DNA, 72 h; at 28.5 µM (top of the series) unless noted. The method, boiled down: (§1)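 Erythrocytes infected with P. falciparum (0.3% parasitemia, 2.5% hematocrit) incubated with compounds 72 h at 37 C, 5% CO2. Lysis with saponin/Triton buffer containing SYBR Green I, overnight at room temperature in the dark; DNA fluorescence (485/535 nm) normalised to 0.29 uM artemisinin and DMSO.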

A short description of test [2]: qHTS profiling of the MIPE4 collection as inhibitors of Plasmodium falciparum (DD2) proliferation (Rep 2) (AID 743346). The conditions noted are these: P. falciparum Dd2 in erythrocytes, SYBR Green DNA, 72 h; at 28.5 µM (top of the series) unless noted. Put shortly:
as §1
A general note: Quantitative high-throughput screening tests each substance at several concentrations.

Test [3] in a line: qHTS profiling of the MIPE4 collection as inhibitors of Plasmodium falciparum (HB3) proliferation (AID 743347).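 Also: plate controls were DMSO vehicle wells for no effect and artemisinin wells for full effect.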 To be noted: P. falciparum HB3 in erythrocytes, SYBR Green DNA, 72 h; at 28.5 µM (top of the series) unless noted. Put shortly:
as §1

Test [4] is described as follows: High-throughput drug toxicity screening in the BPDCN cell line Gen2.2 (AID 1224824).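 Also: cells exposed to compounds for 48 h before reading.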 The conditions noted are these: Gen2.2 BPDCN cells; at 45.8 µM (top of the series) unless noted. The method, boiled down: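 Seed 500 exponentially growing Gen2.2 cells/well; add compounds by pin tool; incubate 48 h, 37 °C, 5% CO2; add CellTiter-Glo, 15 min RT; read luminescence. % activity vs DMSO (100%) and bortezomib (0%).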

Test [5] can be described thus: High-throughput drug toxicity screening in the BPDCN cell line Cal-1 (AID 1224825). The conditions noted are these: Cal-1 BPDCN cell viability, qHTS; at 45.8 µM (top of the series) unless noted. The method, boiled down: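 Exponentially growing Cal-1 cells, 500 per well in phenol red-free RPMI with 10% FBS, were exposed to compounds for 48 h at 37 °C, 5% CO2. Viability was read by CellTiter-Glo luminescence and normalised to DMSO (100%) and 9.2 uM bortezomib (0%).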

Test [6] in a line: qHTS assay for measurement of the activity of small molecule inhibitors on Zika virus induced Caspase-3 activity in human iPSC derived neural progenitor cells (hNPCs) (AID 1224857; active = well fitted inhibition curve with a large enough effect; also: % of control where 0% means no effect; nearly all actives have a fitted effect of over 65% in size). Put shortly:
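Values are percent inhibition of virus-induced caspase-3/7 signal, scaled between uninfected cells and ZIKV-infected cells. Infection used 2 FFU/cell for 6 h after 1 h compound exposure.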

A short description of test [7]: qHTS Screen of the MIPE 4.0 Collection Against Ewings Sarcoma (RDES) (AID 1259252; active = well fitted inhibition curve with a large enough effect; also: nearly all actives have a fitted effect of over 35% in size; also: potency is read from the fitted curve at half-maximal effect). The method, boiled down:
(§2)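 Here, cells in 5% FBS RPMI were exposed for two days (48 h) to compound dilutions added four hours after plating. ATP-based CellTiter-Glo luminescence measured viability, normalized to vehicle and no-cell blanks.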

The nature of test [8]: qHTS Screen of the MIPE 4.0 Collection Against Ewings Sarcoma (TC71) (AID 1259253; active = well fitted inhibition curve with a large enough effect; also: nearly all actives have a fitted effect of over 40% in size; also: potency is read from the fitted curve at half-maximal effect). The method, boiled down: as §2
Test [9] in a line: qHTS Screen of the MIPE 4.0 Collection Against Ewings Sarcoma (EW8) (AID 1259255; active = well fitted inhibition curve with a large enough effect; also: nearly all actives have a fitted effect of over 35% in size; also: potency is read from the fitted curve at half-maximal effect;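 as to viability: 100% = DMSO-treated cells and 0% = medium-only wells without cells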). The method, boiled down: as §2
Test [10] is described as follows: qHTS assay for measurement of the activity of small molecule inhibitors on Zika virus induced Caspase-3 activity in human astrocytoma cells (AID 1224859; active = well fitted inhibition curve with a large enough effect;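 also: plate controls were ZIKV-infected untreated cells for no effect and uninfected cells for full effect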). The method, boiled down:
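Compound added 1 h pre-infection; ZIKV 2 FFU/cell on SNB-19 cells, 6 h, 37 C/5% CO2. Caspase-Glo 3/7 luminescence; values as % inhibition of ZIKV-induced caspase activity.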

Records with an inconclusive call do not appear. The source made the active and inactive calls. Unless noted, no rule for the calls is given here. Positions of bridges follow the written chain, without caps; N, C: chain ends. Non-standard residues stand in square brackets, D forms with d. Residues, ends and D or L forms follow the SMILES beside them. ξ: configuration not given here. *: point of attachment. Octanoyl(6-Me) = CCC(C)CCCCC(=O)*; ξThr(3R) = C[C@@H](O)C(N)C(=O)O; dDab = NCC[C@@H](N)C(=O)O; Dab = NCC[C@H](N)C(=O)O

As to `NC(=NCCCCCCN=C(N)N=C(N)Nc1ccc(Cl)cc1)N=C(N)Nc1ccc(Cl)cc1`, the parasite growth remaining, % of DMSO control (lower = more inhibition) in [1] was 6.46%. Further, in test [2], the parasite growth, % of control (lower = inhibition) came out at 22%. In test [3], this compound registered a growth, % of control of 6.76%. Further, the cell viability, % of control (lower = more cytotoxic) in [4] was 6.22%. For the same compound, the viability (% of control) in test [5] was determined as 2.49%. The Potency entry in test [6] was “inactive”. The Potency in test [7] is 2.96 µM (active); in [8], 4.18 µM (active); in test [9] it was 9.35 µM (active).
For the compound `O=C1NC(O)CCN1[C@@H]1O[C@H](CO)[C@H](O)[C@H]1O` (stereo not given in full), the parasite growth remaining, % of DMSO control (lower = more inhibition) in test [1] turned out to be 97.8%. Moreover, in test [2], the parasite growth, % of control (lower = inhibition) turned out to be 109%. Besides, the growth, % of control in [3] is 59.2%. Moreover, the cell viability, % of control (lower = more cytotoxic) in [4] stood at 105%. The viability (% of control) in test [5] is 115%. The Potency entry in test [10], in test [7], in test [8] and in [9] was “inactive” in each case.
Consider `C[C@H]1O[C@H](O[C@H]2[C@H](O)[C@@H](O)[C@@H](O[C@H]3[C@H](O)[C@@H](O)C(O)O[C@H]3CO)O[C@H]2CO)[C@H](O)[C@@H](O)[C@H]1N[C@H]1C=C(CO)[C@@H](O)[C@H](O)[C@@H]1O` (stereo not given in full), for which, in test [1], the parasite growth remaining, % of DMSO control (lower = more inhibition) came to 127%. Besides, in test [2], the parasite growth, % of control (lower = inhibition) turned out to be 88.4%. The growth, % of control in [3] was 103%. In test [4], the cell viability, % of control (lower = more cytotoxic) was 193%. For the same compound, the viability (% of control) in test [5] turned out to be 134%. Further, the Potency result in test [10], in test [7], in [8] and in test [9] was “inactive” in each case.
In the case of `Oc1cc(-c2nc(-c3ccccc3)[nH]c2-c2ccncc2)ccc1Cl`, the parasite growth remaining, % of DMSO control (lower = more inhibition) in test [1] stood at 9.67%. Further, in [2], the parasite growth, % of control (lower = inhibition) came to 8.42%. Besides, in [4], the cell viability, % of control (lower = more cytotoxic) came out at 3.91%. Moreover, the viability (% of control) in test [5] is 5.51%. Moreover, the Potency result in test [10] is “inactive”. The Potency was 18.7 µM (active) in [7], 26.4 µM (active) in test [8] and 23.5 µM (active) in [9].
In the case of `O=C(O)CCCCC(CCSCc1ccccc1)SCc1ccccc1` (stereo not given), the parasite growth remaining, % of DMSO control (lower = more inhibition) in test [1] was 96.3%. Besides, the parasite growth, % of control (lower = inhibition) in test [2] was found to be 61.5%. The same compound registered a growth, % of control in [3] of 63.9%. The cell viability, % of control (lower = more cytotoxic) in test [4] was determined as 54.3%. In [5], the viability (% of control) turned out to be 23.9%. In addition, the Potency entry in test [10], in [7], in test [8] and in test [9] was “inactive” in each case.
For the compound `CCC(C)CCCCC(=O)N[C@@H](CCN)C(=O)NC(C(=O)N[C@H](CCN)C(=O)N[C@@H]1CCNC(=O)C([C@@H](C)O)NC(=O)[C@@H](CCN)NC(=O)[C@@H](CCN)NC(=O)[C@@H](CC(C)C)NC(=O)[C@H](Cc2ccccc2)NC(=O)[C@H](CCN)NC1=O)[C@@H](C)O` (stereo partly drawn) ({Octanoyl(6-Me)}-[Dab][ξThr(3R)][dDab][dDab][Dab]F[dL][dDab][dDab][ξThr(3R)]; lactam 4-C), the parasite growth remaining, % of DMSO control (lower = more inhibition) in test [1] was 124%. Also, the parasite growth, % of control (lower = inhibition) in test [2] was found to be 83.7%. For the same compound, in [4], the cell viability, % of control (lower = more cytotoxic) came to 172%. In [5], the viability (% of control) was determined as 116%. Also, the Potency result in test [7], in test [8] and in test [9] was “inactive” each time.
For the compound `Cn1cc(-c2ccc3ncc(Cc4ccc5ncccc5c4)n3n2)cn1`, the parasite growth remaining, % of DMSO control (lower = more inhibition) in [1] is 60.3%. Besides, the parasite growth, % of control (lower = inhibition) in test [2] amounted to 33.6%. In test [3], the growth, % of control worked out at 13.9%. In [4], the cell viability, % of control (lower = more cytotoxic) turned out to be 45.5%. For the same compound, the viability (% of control) in [5] was 35.3%. For the same compound, the Potency result in [10], in test [7], in test [8] and in test [9] was “inactive” in each case.
